In all, about 68,000 sequences were measured (“fluorescence intensity (a.u.)”: median about 9,100, highest 2% from about 16,000 on). Only a selection was taken, and the highest values are over-represented in it overall.

Sequence of OsWRKY34 (Q0JBA9 entry or part of it): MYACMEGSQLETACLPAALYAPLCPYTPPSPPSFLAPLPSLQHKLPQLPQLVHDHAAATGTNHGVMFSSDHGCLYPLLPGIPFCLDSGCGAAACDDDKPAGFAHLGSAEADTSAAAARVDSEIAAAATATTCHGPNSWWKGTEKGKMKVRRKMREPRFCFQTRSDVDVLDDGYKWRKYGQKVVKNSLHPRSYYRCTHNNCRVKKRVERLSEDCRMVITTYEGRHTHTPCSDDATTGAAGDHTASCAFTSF

This assay addresses OsWRKY34 (Oryza sativa, UniProt Q0JBA9 1-250). In words: protein-binding microarray (RPBM); PBS, 2% BSA, 51.3 ng/ul salmon testes DNA, 50 uM zinc acetate, 200 nM TF, 25 C, 1 h; high values mean tight binding. The following applies: protein: recombinant; tags: N-terminal polyhistidine and DsRed monomer fusion (pET32a); label: CyDye5-dUTP incorporated in the synthesized complementary strand; 3' TTTTT single-stranded linker to array surface; dsDNA, one strand shown. The method, boiled down:
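In PBS with 2% BSA, salmon testes DNA and 50 µM zinc acetate, 200 nM protein was incubated on a custom Agilent array at 25 °C for 1 h and then washed off. The array had been made double-stranded by primer extension with Cy5-dUTP and blocked with 2% BSA. The proteins were transcription factors fused N-terminally to polyhistidine and DsRed, expressed in E. coli BL21-CodonPlus and purified on Ni–NTA. The binding signal is per-feature fluorescence intensity (arbitrary units) from an Axon 4000B scanner.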
With “TTGTAAGTTTGTGTGTAGGAAAGTTTTGATGTGAGGAAAACGGAGTCACCTAGTGCAG”, the binding signal was 9150 fluorescence intensity (a.u.).

For the sequence “GGAGGTGGTGGCGCTGCCTCGGGGCCCCTCGCCTGGGAGGCGGAGTCACCTAGTGCAG”, the binding signal was 9800 fluorescence intensity (a.u.).

Turning to “TCTTTTACACTTCATTTATTTTTTCATGCACCAAGGCTTACGGAGTCACCTAGTGCAG”, the binding signal is 9810 fluorescence intensity (a.u.).

Regarding “ATAGATGACGCCGTTGATTTTTTCTCACATGTTTGACCGTCGGAGTCACCTAGTGCAG”, the binding signal was 15600 fluorescence intensity (a.u.).

As for “AATCACCTCCCTTATCTTACCTGCATGACAAATGCCTCGACGGAGTCACCTAGTGCAG”, the binding signal is 8590 fluorescence intensity (a.u.).

For “CTACACTCCTAATCTCTCTCTCTTTCTCGAGTGGAATCCACGGAGTCACCTAGTGCAG”, the binding signal was 8970 fluorescence intensity (a.u.).

As for “AGCATCCGAATCCGGCCACCTCATCATCTCGCCTCGCTTCCGGAGTCACCTAGTGCAG”, the binding signal was 16900 fluorescence intensity (a.u.).

As for “GGCGGGGCGGATCCGAGGGGCGAAGTGGGTCGGGCGGCGGCGGAGTCACCTAGTGCAG”, the binding signal was 9480 fluorescence intensity (a.u.).

For the sequence “CGACATCTCTGAAACATTTCTCCTCGACCACGGCAACCCACGGAGTCACCTAGTGCAG”, the binding signal was 8630 fluorescence intensity (a.u.).

For the sequence “GCAGCATCACTCCATGTTCTCTCTTCCTACTCTCCATACTCGGAGTCACCTAGTGCAG”, the binding signal is 16800 fluorescence intensity (a.u.).

As for “TAGGTAGGGTGGTGGCGGGCGGGCTCCCGCAGCCAGTGGCCGGAGTCACCTAGTGCAG”, the binding signal was 11100 fluorescence intensity (a.u.).

As to “TATATGTAAGCTACTTTTGTCCTATACATAAATTACTTTTCGGAGTCACCTAGTGCAG”, the binding signal is 8580 fluorescence intensity (a.u.).

Turning to “AAACATGTGCTAAAAAGTCAACGGTGTCAAACATTTTGAACGGAGTCACCTAGTGCAG”, the binding signal was 10400 fluorescence intensity (a.u.).

As for “AAGCGGTACCATGGGCGGGAGGGTATTTCTGTCCTTTTGTCGGAGTCACCTAGTGCAG”, the binding signal is 17600 fluorescence intensity (a.u.).

In the case of “CTGCCGCGCTTCGTCGCCGCGCTCGCCCGTCTTTCGCTCTCGGAGTCACCTAGTGCAG”, the binding signal is 8230 fluorescence intensity (a.u.).

As for “CCAATTCGCCATCCGTCTGTCGACCGCATCTTAATATCCGCGGAGTCACCTAGTGCAG”, the binding signal is 17400 fluorescence intensity (a.u.).

As for “GTTTCCATTTCTGTTATTTTTTATTTCAAATTTCATTCTTCGGAGTCACCTAGTGCAG”, the binding signal was 11800 fluorescence intensity (a.u.).

As to “CCTTGGCAGTGGGGCGGAGGGGCGGTGTCGGTGCTGGCGGCGGAGTCACCTAGTGCAG”, the binding signal was 13800 fluorescence intensity (a.u.).

For the sequence “GGGTTTTGCTTTTGCTGTTGTCTTGGGCTTGGGCCTTTGCCGGAGTCACCTAGTGCAG”, the binding signal is 8660 fluorescence intensity (a.u.).

Take “GTCTCTTCTCTTCTCTCGTGCAAGGCCGGCAGTGTACCGTCGGAGTCACCTAGTGCAG”: the binding signal is 9270 fluorescence intensity (a.u.).

For the sequence “TGGTGTTTGGTTGGAGGGACTAAAGTAGGGCTAAACTTTACGGAGTCACCTAGTGCAG”, the binding signal is 8870 fluorescence intensity (a.u.).

As to “GCACAGTGGGAGGCCCGCGTTCTTTTTTTTTCGCCGGTTTCGGAGTCACCTAGTGCAG”, the binding signal was 10000 fluorescence intensity (a.u.).

Take “ACCTTAATTAATTAATCTTGTTTTCTCATGGAGTTGTCATCGGAGTCACCTAGTGCAG”: the binding signal is 10400 fluorescence intensity (a.u.).

Consider “TTGACCTTTTCTCACATGTTTAACCATTCGTCTTATTTAACGGAGTCACCTAGTGCAG”, for which the binding signal is 13500 fluorescence intensity (a.u.).

On to “TTGGTGACTAAGCAGCTAGCTCATATTCCGTTTCAGCTTCCGGAGTCACCTAGTGCAG”, for which the binding signal is 9770 fluorescence intensity (a.u.).

Turning to “GTCATATGGCACCATGCTTGCTCTCCACTCTTCAATCAGTCGGAGTCACCTAGTGCAG”, the binding signal is 9490 fluorescence intensity (a.u.).

On to “AAGGTCGTTGACTTTTTATTCGTCCTCGTCTAATTTCTCCCGGAGTCACCTAGTGCAG”, for which the binding signal is 33600 fluorescence intensity (a.u.).

As for “GGTCTGGTTTTCCGTGTGTGCACGGTCGGGGTGCGCGTGGCGGAGTCACCTAGTGCAG”, the binding signal is 14300 fluorescence intensity (a.u.).

“GCAATTATTAATGTACCGCTCCGTTTTCATTTTTGGGTTGCGGAGTCACCTAGTGCAG”: the binding signal was 8630 fluorescence intensity (a.u.).

Consider “GGTTTGGCTTGGCTTGGCGGCTGGTTCTGCTGAGGCTGACCGGAGTCACCTAGTGCAG”, for which the binding signal is 11900 fluorescence intensity (a.u.).

In the case of “ACACTTTGATCCCGATCGATGGCGCCATCCACTAATTGATCGGAGTCACCTAGTGCAG”, the binding signal is 10700 fluorescence intensity (a.u.).

For the sequence “GTGGCCGGCGGCGTTCGGGCGTGGGCGGGGAGGCCGGATCCGGAGTCACCTAGTGCAG”, the binding signal is 13700 fluorescence intensity (a.u.).

On to “GAGACGTTGTATATCTGGTTTTGTGGTTTGGGGATGTTTTCGGAGTCACCTAGTGCAG”, for which the binding signal is 20100 fluorescence intensity (a.u.).

For the sequence “AACCACTCGCTTCCAAACAATCCAAACCTTCCATGCCATTCGGAGTCACCTAGTGCAG”, the binding signal was 64700 fluorescence intensity (a.u.).

For “CCTCGCTCCTCCTCGTCGCAGATCGATCTCAAACCTTCAGCGGAGTCACCTAGTGCAG”, the binding signal is 8730 fluorescence intensity (a.u.).

For “GAAAGATTTTCACCGTTTGGGTAGGTTGGGGATGGGATGACGGAGTCACCTAGTGCAG”, the binding signal was 11400 fluorescence intensity (a.u.).

As to “CCAAAAACACTCACTCGGCCCACATCACGCCACCACCCCGCGGAGTCACCTAGTGCAG”, the binding signal is 9750 fluorescence intensity (a.u.).

With “TGGTGGTGAGGAGGAGGAGGAGGAGGGCGGGGTCGTCGTCCGGAGTCACCTAGTGCAG”, the binding signal is 16200 fluorescence intensity (a.u.).

Consider “CTCTACTATCGATCTTTTTTCCACGTCGGTCGCGGCTTTTCGGAGTCACCTAGTGCAG”, for which the binding signal is 9580 fluorescence intensity (a.u.).

As to “GTCTACTTGTTTGGTGTAATTTATTTTTTTTCTTTCGCTTCGGAGTCACCTAGTGCAG”, the binding signal was 9740 fluorescence intensity (a.u.).

As to “TTCGTCTCCGTTTCGTCTTCTTCTTCTTCTTCTTCTTCGGCGGAGTCACCTAGTGCAG”, the binding signal is 8790 fluorescence intensity (a.u.).

For “GATGCCTGCCAATCTGCCATGCCATTATATCTGCAGTTCTCGGAGTCACCTAGTGCAG”, the binding signal was 12000 fluorescence intensity (a.u.).

With “TACTACTCTCGTGTGGCAAAATTTTGTCTTAGTTCTTGAACGGAGTCACCTAGTGCAG”, the binding signal was 8100 fluorescence intensity (a.u.).

Take “CATGCCAATCATAAATAATGACATATTGGTTGACTTTTTGCGGAGTCACCTAGTGCAG”: the binding signal was 11000 fluorescence intensity (a.u.).

The record behind these values is paper PMC7819943, “Rice protein-binding microarrays: a tool to detect cis-acting elements near promoter regions in rice”.
